An excerpt weighted towards active compounds, which were near 1.6% of everything screened.
PLK1 PBD inh: inhibitors of human Plk1 polo box domain binding | 97,000 tested, 0.13% active | inhibition, %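 (tested at about 20 µM)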 | Plk1 PBD phosphopeptide binding, fluorescence polarization | AID 693 | P53350; in the data active means inhibition above about 34%, passing the limit was not always enough
FAK inh: inhibitors of human focal adhesion kinase; Q05397; biochemical FAK kinase activity assay; inhibition, %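 (tested at 7 µM)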; 97,000 tested, 0.84% active; AID 727; in the data active means inhibition above about 19%;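 further: 0% = DMSO and 100% = reference compound high control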
Target sequence (Q05397 whole entry, looked up): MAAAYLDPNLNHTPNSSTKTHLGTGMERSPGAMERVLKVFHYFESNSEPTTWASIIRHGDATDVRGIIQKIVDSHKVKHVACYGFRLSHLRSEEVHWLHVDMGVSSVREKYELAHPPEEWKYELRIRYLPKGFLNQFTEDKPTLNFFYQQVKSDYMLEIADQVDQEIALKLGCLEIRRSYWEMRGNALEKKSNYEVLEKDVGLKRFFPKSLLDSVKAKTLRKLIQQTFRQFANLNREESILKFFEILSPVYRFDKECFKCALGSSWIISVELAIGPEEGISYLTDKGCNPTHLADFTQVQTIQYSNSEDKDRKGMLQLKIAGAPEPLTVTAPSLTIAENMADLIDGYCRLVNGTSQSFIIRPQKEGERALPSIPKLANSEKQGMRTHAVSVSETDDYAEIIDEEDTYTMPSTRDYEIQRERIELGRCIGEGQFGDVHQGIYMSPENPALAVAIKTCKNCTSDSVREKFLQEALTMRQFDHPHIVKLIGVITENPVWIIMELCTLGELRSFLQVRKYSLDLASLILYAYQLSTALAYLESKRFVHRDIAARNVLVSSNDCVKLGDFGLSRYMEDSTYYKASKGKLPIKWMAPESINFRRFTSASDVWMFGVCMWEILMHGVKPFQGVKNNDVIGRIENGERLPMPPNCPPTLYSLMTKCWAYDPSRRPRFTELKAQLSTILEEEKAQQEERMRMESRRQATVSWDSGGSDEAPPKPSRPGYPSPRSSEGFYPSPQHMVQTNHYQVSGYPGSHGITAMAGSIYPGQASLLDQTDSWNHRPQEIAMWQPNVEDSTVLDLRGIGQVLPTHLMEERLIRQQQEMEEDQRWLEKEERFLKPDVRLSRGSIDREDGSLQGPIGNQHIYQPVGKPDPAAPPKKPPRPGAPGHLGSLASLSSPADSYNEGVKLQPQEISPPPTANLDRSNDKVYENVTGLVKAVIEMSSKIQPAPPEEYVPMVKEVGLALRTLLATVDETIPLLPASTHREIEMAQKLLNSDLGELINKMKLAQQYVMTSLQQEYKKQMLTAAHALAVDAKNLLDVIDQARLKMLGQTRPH
Smad3 inh: inhibitors of human Smad3 transcription factor binding; P84022; TR-FRET Smad3/Dy647-FoxH1 peptide binding, europium anti-His; inhibition, % at 25 µM; 88,000 tested, 0.29% active; AID 630;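 active means compounds that reduce the energy-transfer binding signal between the protein and its labelled peptide by more than half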;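 further: 0% = Smad3 plus labelled peptide maximal FRET and 100% = peptide-only background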
PLK1 kinase inh: blocks human PLK1 kinase activity; 97,000 tested, 0.53% active; P53350; AID 619; inhibition, % at 10 µM; recombinant PLK1 kinase, TR-FRET peptide phosphorylation;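 active means inhibition of 50% or more in the single-concentration screen; inactive means inhibition below 50%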;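 further: 0% = DMSO max control and 100% = H-89 dihydrochloride min control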
EphB4 ephrin blk: EphB4-ephrin-B2 interaction antagonism; AID 720; inhibition, % at 7 µM; P54760; 97,000 tested, 0.15% active; EphB4 LBD / TNYL-RAW-Alexa532 peptide, fluorescence polarization;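 active means inhibition above the screen-wide mean inhibition plus 3 SD, cut at about 15% in these data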;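 further: 0% = DMSO wells and 100% = excess unlabeled TNYL-RAW peptide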
PLK1 confirm: confirmation of human PLK1 kinase inhibitors; shares compounds with PLK1 kinase inh; recombinant PLK1 kinase, TR-FRET peptide phosphorylation; inhibition, % at 10 µM; 210 tested, 20% active; AID 744;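 active means inhibition at or above 50% in each of two repeat confirmation tests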;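 further: 0% = DMSO max control and 100% = H-89 kinase-blocked min control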
TR-FRET interf: interferes with the Plk1 assay readout, not true inhibition. shares compounds with PLK1 kinase inh. Plk1 TR-FRET assay interference, compound added post-reaction. 210 tested, under 10 active. inhibition (interference), % at 10 µM. AID 756;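 active means both duplicate runs show 50% or greater inhibition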;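 further: 0% = DMSO max control and 100% = H-89 min control inhibited reaction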
* = called active by the depositor.

What do the screens show for `COc1ccc(C(=O)N2CCOCC2)cc1Br`?
PLK1 PBD inh: -27.8; FAK inh: -1.4; Smad3 inh: 4.4; PLK1 kinase inh: 129.5*; EphB4 ephrin blk: -1.9; PLK1 confirm: -12.0; TR-FRET interf: -49.2

How did CC(CNCc1ccc2c(c1)OCO2)NCc1ccc2c(c1)OCO2 (stereo not drawn) do in these assays?
PLK1 PBD inh: -2.3; FAK inh: -2.3; Smad3 inh: 2.6; PLK1 kinase inh: 73.9*; EphB4 ephrin blk: -5.4; PLK1 confirm: -13.0; TR-FRET interf: -50.1

How did C[C@H](CCC(=O)O)[C@H]1CC[C@@]2(C)[C@@H]3C(=O)C[C@H]4C(C)(C)[C@@H](O)CC[C@]4(C)[C@H]3C(=O)C[C@]12C do in these assays?
Smad3 inh: -11.3

What do the screens show for `Cc1onc(-c2ccccc2)c1C(=O)NC(C)C`?
PLK1 PBD inh: -5.7; FAK inh: 3.9; Smad3 inh: 11.1; PLK1 kinase inh: 77.5*; EphB4 ephrin blk: -4.2; PLK1 confirm: -4.3; TR-FRET interf: -46.8

How did O=C(NCc1ccc2c(c1)OCO2)c1ccc(CS(=O)(=O)c2ccc(Br)cc2)o1 do in these assays?
PLK1 PBD inh: 16.8; FAK inh: -1.6; Smad3 inh: -11.1; PLK1 kinase inh: 76.2*; EphB4 ephrin blk: 5.1; PLK1 confirm: -6.2; TR-FRET interf: -46.5

Results for Cc1ccc(SCc2[nH]nc3c2C2(CCSCC2)C(C#N)=C(N)O3)cc1 ?
PLK1 PBD inh: -2.1; FAK inh: 3.0; Smad3 inh: -1.9; PLK1 kinase inh: 21.9; EphB4 ephrin blk: -6.5

Results for COc1ccc(CNC(=O)C(c2ccncc2)N(C(=O)Cc2cccs2)c2ccccc2C)cc1 (stereo not drawn) ?
PLK1 PBD inh: 8.4; FAK inh: 5.1; PLK1 kinase inh: -6.7; EphB4 ephrin blk: 0.3

What do the screens show for `CCNS(=O)(=O)c1cc(OC)ccc1OC`?
PLK1 PBD inh: -26.0; FAK inh: 2.1; Smad3 inh: 7.0; PLK1 kinase inh: 9.4; EphB4 ephrin blk: 4.5

What do the screens show for `C=CCc1cc(C)ccc1OCCn1ccnc1`?
PLK1 PBD inh: 9.0; FAK inh: -0.2; Smad3 inh: 4.6; PLK1 kinase inh: 85.7*; EphB4 ephrin blk: -4.6; PLK1 confirm: -6.6; TR-FRET interf: -61.1

What do the screens show for `CCCCCCCCC(=O)Nc1cc(C)ccc1OC`?
PLK1 PBD inh: 28.1; FAK inh: -0.1; Smad3 inh: 7.1; PLK1 kinase inh: -7.8; EphB4 ephrin blk: -1.2

What do the screens show for `Cc1ccc(NC(=O)CSc2nc3nc(C)cc(C)c3c(=O)[nH]2)cc1`?
PLK1 PBD inh: -24.3; FAK inh: 3.1; Smad3 inh: 1.0; PLK1 kinase inh: 73.0*; EphB4 ephrin blk: 2.1; PLK1 confirm: 6.9; TR-FRET interf: -53.6

Results for Cn1c(NC(=O)c2ccccc2C(F)(F)F)cc(=O)n(C)c1=O ?
PLK1 PBD inh: -0.4; FAK inh: -1.7; Smad3 inh: -3.5; PLK1 kinase inh: 76.3*; EphB4 ephrin blk: -4.0; PLK1 confirm: 4.1; TR-FRET interf: -59.5

What do the screens show for `Nc1ncnc(Nc2cccc(C(F)(F)F)c2)n1`?
PLK1 PBD inh: 0.0; FAK inh: 13.1; Smad3 inh: 1.3; PLK1 kinase inh: 76.7*; EphB4 ephrin blk: 8.5; PLK1 confirm: 73.8*; TR-FRET interf: -43.6

Results for COCCn1c(SCC(N)=O)nnc1-c1c[nH]c2ccccc12 ?
PLK1 PBD inh: -30.8; FAK inh: 0.4; Smad3 inh: -4.3; PLK1 kinase inh: 71.1*; EphB4 ephrin blk: 2.1; PLK1 confirm: 6.1; TR-FRET interf: -46.1

What do the screens show for `COc1cccc(NC(=O)CN2C(=O)COc3ccc(Cl)cc32)c1`?
PLK1 PBD inh: 15.4; FAK inh: 2.0; Smad3 inh: -7.2; PLK1 kinase inh: 76.3*; EphB4 ephrin blk: -1.4; PLK1 confirm: -0.2; TR-FRET interf: -47.9

How did O=C(O)c1ccc(SSc2ccc(C(=O)O)cn2)nc1 do in these assays?
Smad3 inh: 1.4

Results for Cc1ccc(S(=O)(=O)c2c(C)cc(C)nc2Cl)cc1 ?
PLK1 PBD inh: -11.8; FAK inh: -2.3; PLK1 kinase inh: -4.8; EphB4 ephrin blk: -0.3

How did C[C@]1(O)CC[C@H]2[C@H]3CC=C4N5CCN=C5CC[C@@]4(C)[C@@H]3CC[C@@]21C do in these assays?
Smad3 inh: -10.2

How did N=C1C=CC(=C(c2ccc(N)cc2)c2ccc(N)cc2)C=C1 do in these assays?
Smad3 inh: 3.5

Results for C=CCn1c(=NC(=O)CN2C(=O)CCC2=O)sc2cccc(OC)c21 ?
PLK1 PBD inh: -16.2; FAK inh: -1.8; Smad3 inh: -0.2; PLK1 kinase inh: -10.7; EphB4 ephrin blk: 1.1

Results for Cc1cccc(C(=O)NNC(=O)c2cc3cc4ccccc4nc3s2)c1 ?
PLK1 PBD inh: 24.6; FAK inh: -0.3; PLK1 kinase inh: -9.3; EphB4 ephrin blk: -0.2

Results for COc1cccc(-c2nc(CS(=O)CC(=O)NCc3ccccc3)c(C)o2)c1 (stereo not drawn) ?
PLK1 PBD inh: -5.3; FAK inh: 5.5; Smad3 inh: 8.2; PLK1 kinase inh: 71.5*; EphB4 ephrin blk: 3.0; PLK1 confirm: -1.1; TR-FRET interf: -46.7

What do the screens show for `O=c1c2ccccc2nc(/C=C/c2cccc([N+](=O)[O-])c2)n1CCCO`?
PLK1 PBD inh: 15.0; FAK inh: -5.4; PLK1 kinase inh: 0.9; EphB4 ephrin blk: -0.2

What do the screens show for `CCCCNCc1cc(Br)c(OCC(=O)N2CCOCC2)c(OC)c1`?
PLK1 PBD inh: 18.6; FAK inh: -0.6; PLK1 kinase inh: 125.5*; EphB4 ephrin blk: 4.2; PLK1 confirm: -6.4; TR-FRET interf: -49.3

How did O=C(c1oc(=O)c2ccccc2c1-c1ccccc1)N1CCC(O)CC1 do in these assays?
PLK1 PBD inh: 28.6; FAK inh: -2.5; Smad3 inh: 1.4; PLK1 kinase inh: 77.6*; EphB4 ephrin blk: -2.7; PLK1 confirm: 3.6; TR-FRET interf: -52.0

Results for O=C(CCC(=O)c1ccc(Cl)cc1)OCC(=O)c1ccccc1 ?
PLK1 PBD inh: -15.4; FAK inh: -2.9; PLK1 kinase inh: 125.8*; EphB4 ephrin blk: 0.5; PLK1 confirm: -2.3; TR-FRET interf: -53.4

How did CCCCC(=O)Nc1ccc(Br)cn1 do in these assays?
PLK1 PBD inh: 2.5; FAK inh: 5.5; Smad3 inh: -0.5; PLK1 kinase inh: -3.3; EphB4 ephrin blk: 9.7

Results for COc1ccc(C2OC(=O)CC2C(=O)N2CCN(c3cc(Cl)ccc3C)CC2)cc1OC (stereo not drawn) ?
PLK1 PBD inh: -18.9; FAK inh: 0.3; Smad3 inh: 3.2; PLK1 kinase inh: 75.8*; EphB4 ephrin blk: -3.6; PLK1 confirm: -4.9; TR-FRET interf: -52.4

What do the screens show for `Fc1cccc2sc(Nc3nnc(-c4ccccc4)o3)nc12`?
PLK1 PBD inh: -37.2; FAK inh: -9.7; Smad3 inh: 14.3; PLK1 kinase inh: -21.8; EphB4 ephrin blk: -6.1

How did CCOc1c(Br)ccc2c1sc1nc[nH]c(=O)c12 do in these assays?
PLK1 PBD inh: -6.0; FAK inh: 7.0; Smad3 inh: 7.2; PLK1 kinase inh: 76.1*; EphB4 ephrin blk: 3.1; PLK1 confirm: 68.3*; TR-FRET interf: -55.5

Results for C/C(=N\Nc1ccc2ccccc2n1)c1ccccc1O ?
Smad3 inh: 9.3
